From PubChem
Rows were chosen to be rich in hits. Some 11% of all compounds tested hit in one or more screens of this group.
HTT aggregate: mutant huntingtin aggregation inhibition. Potency, µM (titrated, usually from 46.1 µM), for the others: at the highest dose activity change, negative = inhibition, most hits filed as inhibitors. PC12 HttQ103-GFP aggregates, Acumen cytometry, 40 h. hit rate 1.1% among 220,000; also: potency is read from the fitted curve at half-maximal effect; % is scaled to controls: 0 for no effect and ±100 for the full control effect; nearly all actives have a fitted effect of over 60% in size
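Using laser scanning cytometry, GFP-positive aggregates were counted after lysis of PC12 cells induced with 100 nM tebufenozide to express HTT exon 1 Q103–GFP. Compounds were tested in titration.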
HTT ATP protect: protects HTT-Q103 PC12 cells, measured by ATP; PC12 HTT-Q103 induced, cytoprotection, ATP luminescence, 40 h; Potency, µM (top dose mostly 56.4 µM), without a hit: cytoprotection (ATP increase), hits mostly activators; hit rate 0.14% among 230,000; also: potency is read from the fitted curve at half-maximal effect; % of control where 0% means no effect; nearly all actives have a fitted effect of over 45% in size
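Readout: ATPlite luminescence (ATP level). Model: stable PC12, inducible Htt exon1 Q103-GFP. Inducer: tebufenozide, 100 nM final. Compounds: dose series. No G418 in medium.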
CBFb-RUNX1 inh: inhibitors of human CBF-beta and RUNX1 interaction. 230,000 tested, under 10 active. AlphaScreen CBFb-His/RUNX1-biotin binding, biochemical. Potency, µM (series often up to 59.8 µM), without a hit: at the highest dose activity, negative = inhibition, usual class: inhibitors. Q01196+Q13951; also: % of control where 0% means no effect
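AlphaScreen binding: CBFb-His and RUNX1-biotin (30 nM each) preincubated 20 min, compound added for 15 min, then nickel and streptavidin beads for 90 min, all at room temperature. Disruption of the interaction by any mechanism counts as activity.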
HPGD block: blocks human HPGD enzyme activity; purified HPGD, NADH fluorescence kinetic, PGE2 substrate; Potency, µM, for the others: at the top dose activity change, negative = inhibition, usual class: inhibitors; hit rate 4.3% among 150,000; AID 894; active = well fitted inhibition curve with a large enough effect, not every such curve was filed as active; inconclusive = small, poorly fitted or top-dose-only effect, or another doubt; inactive = no such curve, though single readings can be large or run the other way; also: potency is read from the fitted curve at half-maximal effect; % is scaled to controls: 0 for no effect and ±100 for the full control effect
Target sequence (P15428 whole entry, looked up): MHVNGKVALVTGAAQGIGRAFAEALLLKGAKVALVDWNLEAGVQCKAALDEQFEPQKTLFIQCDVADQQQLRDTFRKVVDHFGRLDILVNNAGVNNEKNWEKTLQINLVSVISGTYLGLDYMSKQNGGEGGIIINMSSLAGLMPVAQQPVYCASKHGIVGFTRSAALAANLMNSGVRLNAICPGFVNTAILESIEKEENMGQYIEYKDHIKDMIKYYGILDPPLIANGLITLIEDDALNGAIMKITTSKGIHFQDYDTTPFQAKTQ
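NADH formation kinetics: reaction with 30 uM PGE2 and 1 mM NAD+ (final), 20 nM enzyme, Tris-HCl pH 8 with Tween 20, after 15 min compound preincubation at room temperature. Fluorescence change, last versus first of five reads.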
ALDH1A1 block: blocks purified human ALDH1A1 activity. Purified ALDH1A1, NADH fluorescence, propionaldehyde substrate. Potency, µM (series often up to 75.3 µM), for inactives: at the top dose activity, negative = inhibition, hits mostly inhibitors. P00352. hit rate 7.3% among 220,000; active = well fitted inhibition curve with a large enough effect, not every such curve was filed as active; inconclusive = small, poorly fitted or top-dose-only effect, or another doubt; inactive = no such curve, though single readings can be large or run the other way;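 also: potency is read from the fitted curve at half-maximal effect; plate controls were no enzyme wells and a reference inhibitor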
Target sequence (P00352 whole entry, looked up): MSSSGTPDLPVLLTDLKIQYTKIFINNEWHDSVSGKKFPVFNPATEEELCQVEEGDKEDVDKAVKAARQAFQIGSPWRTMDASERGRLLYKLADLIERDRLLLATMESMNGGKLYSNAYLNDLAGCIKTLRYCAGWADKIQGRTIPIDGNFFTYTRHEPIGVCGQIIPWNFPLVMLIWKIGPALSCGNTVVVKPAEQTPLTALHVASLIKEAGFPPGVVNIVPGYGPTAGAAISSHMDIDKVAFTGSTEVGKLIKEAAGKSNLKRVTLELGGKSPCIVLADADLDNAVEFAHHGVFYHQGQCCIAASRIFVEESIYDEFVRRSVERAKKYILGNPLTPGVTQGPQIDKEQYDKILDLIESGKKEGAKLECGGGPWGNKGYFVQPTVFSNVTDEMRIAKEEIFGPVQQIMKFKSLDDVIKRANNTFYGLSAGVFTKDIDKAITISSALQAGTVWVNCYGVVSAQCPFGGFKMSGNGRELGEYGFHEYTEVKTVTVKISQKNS
PNC assembly inh: perinucleolar compartment assembly inhibition; PC3M PTB-GFP, PNC prevalence imaging, 16 h; active compounds read low; activity change (PNC), negative = inhibition, % at 10 µM; hit rate 3.1% among 140,000; AID 2417;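 active = readout at or below -70, meaning at least 70% loss of cells showing the perinucleolar compartment, a nuclear body marking cancer cells; inconclusive = readout between -30 and a set limit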;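 also: plate controls were DMSO wells for no effect and camptothecin positive control wells for full effect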
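Read-out is percentage of cells bearing a perinucleolar compartment, from automated 20x imaging of fixed, Hoechst-stained PC3M PTB-GFP cells. Cells were seeded 4 h, then exposed 16 h to compound (23 nl of library stock) in duplicate plates.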
* hit, by the source's call; ? = inconclusive; . = not tested or not shown; [ ] = another dose, or the depositor's remark. Unless noted, calls follow the shape of the dose curve; as a rule, active = well fitted curve in the direction sought with a large enough effect; inconclusive = small, poorly fitted or top-dose-only effect, or another doubt; inactive = no such curve, though single readings can be large; an effect the other way counts as inactive or inconclusive.

SMILES	HTT aggregate	HTT ATP protect	CBFb-RUNX1 inh	HPGD block	ALDH1A1 block	PNC assembly inh
O=C(c1ccco1)N1CCC2(CC1)CN(Cc1ccncc1)C2	.	?	.	-4.4%	12.6µM*	.
COC(=O)c1c(C)n(Cc2ccco2)c2ccc(O)cc12	-6.3%	-12.3%	6.0%	-23.6%	20µM*	0.1
OCCNc1c2c(nc3ccccc13)CCCC2	-10.0%	-15.8%	1.9%	-2.4%	1.2%	-14.1
Cc1ccc(Cl)cc1N1CCN(CCN)CC1	-0.7%	-18.7%	-2.0%	9.4%	28.2µM*	0.2
Cc1ccc(-c2cn3c(=S)[nH]nc3s2)cc1	-5.0%	-39.4%	2.3%	28.2µM*	?	19.1
C#CCN1C(=O)C2(C(C#N)=C(N)OC(C)=C2C(=O)OCc2ccccc2)c2ccccc21 (configuration not stated)	15.0%	-31.0%	2.3%	-15.0%	0.794µM*	-13.2
C=C(C)c1cc2cc(C(C)=O)c(O)cc2o1	.	-36.9%	16.0%	-21.0%	11.5%	.
Cc1ccccc1N1C(=O)NC(=O)/C(=C\c2cnn(-c3ccccc3)c2)C1=O	19.0%	4.8%[10 µM]	9.2%	10µM*	17.8µM*	-13.0
Cc1cc(C=C2C(=O)NC(=O)NC2=O)c(C)n1-c1cccnc1	-25.4%[9.22 µM]	-14.7%[10 µM]	0.6%	.	.	.
CC1=C2C(=CO[C@H](C)[C@H]2C)C(=O)C(C(=O)O)=C1O	.	19.9%	-17.1%	-6.3%	-1.9%	.
N#C/C(=C\c1ccc(O)c(O)c1)C(=O)NCCCNC(=O)/C(C#N)=C/c1ccc(O)c(O)c1	.	-5.0%[1.9 µM]	-23.7%	15.8µM*	?	.
C=C(C)CSc1nc2ncc(Cl)cc2[nH]1	?	19.6%	1.8%	12.6µM*	5.2%	24.2
C[C@@H]1O[C@@H](O[C@H]2C[C@@H](O)[C@]3(CO)[C@@H]4[C@@H](O)C[C@]5(C)[C@H](C6=CC(=O)OC6)CC[C@@]5(O)[C@H]4CC[C@@]3(O)C2)[C@H](O)[C@H](O)[C@@H]1O	.	-9.3%[1.9 µM]	.	.	.	.
CC(=O)C1CCC2C3CCC4CC(C)(O)CCC4(C)C3CCC12C (configuration not stated)	.	.	12.2%	.	.	.
CC(=O)c1ccc2c(c1)C1C(Cl)C(Sc3ccccc3[N+](=O)[O-])CC1C(c1ccccc1)N2 (configuration not stated)	-7.2%	14.3%[10 µM]	-22.5%	-25.3%	7.94µM*	-96.5*
CC1=[N+]([O-])C2(N)CCc3nonc3C2(O)C1 (configuration not stated)	7.9%	-8.2%	-0.5%	-9.5%	7.08µM*	25.3
Cc1ccc2c(c1)N(CCC(=O)N1CCC3(CC1)OCCO3)C(=O)C(C)O2 (configuration not stated)	-0.3%	-3.0%	-1.6%	-10.5%	?	-13.1
COC1(C)CC(c2ccccc2)c2c(c3ccccc3oc2=O)O1 (configuration not stated)	.	.	8.0%	.	.	.
CCCCOC(=O)CCN1C(=O)/C(=C2\SC(=S)N(CCC(=O)OCCCC)C2=O)SC1=S	9.8%	2.5%[10 µM]	-7.6%	-10.1%	14.1µM*	?
Cc1ccc2c(c1)CC1(CN2C)C(=O)NC(=O)N(CCC2=CCCCC2)C1=O (configuration not stated)	6.7%	-5.7%	1.5%	.	3.55µM*	35.7
CN(C)c1ccc(P(=O)(Nc2ccc([N+](=O)[O-])cc2)N2CCOCC2)c(NC(=O)c2cccs2)c1 (configuration not stated)	-1.4%	-11.7%[10 µM]	-3.9%	?	-5.8%	-80.1*
CC/C(=N\NC(=S)Nc1ccccc1)c1c(O)[nH]c(=O)[nH]c1=O	-3.6%[9.22 µM]	-7.5%[10 µM]	4.6%	.	.	.
CN1C(=O)C(Cc2ccc3c(c2)OCO3)C(=O)N(C)C1=O	-4.4%	-8.0%	4.4%	-15.3%	23.8µM*	-12.2
O=C1NC(=O)N(Cc2ccccc2)C(=O)/C1=C\C=C\c1ccco1	?	-53.2%	-15.0%	.	3.16µM*	.
N#CC1(c2ccccc2)CCN(C2CC(=O)N(c3cccc(F)c3)C2=O)CC1 (configuration not stated)	3.5%	?	24.3%	.	?	.
SMILES	HTT aggregate	HTT ATP protect	CBFb-RUNX1 inh	HPGD block	ALDH1A1 block	PNC assembly inh
CN(C)CCO	.	-27.7%	9.8%	-3.1%	0.9%	.
CCC(C)(C)O	.	.	-1.7%	.	.	.
O=C(NCP(=O)(O)O)c1cccnc1	.	2.6%[10 µM]	.	-3.5%	7.5%[13.5 µM]	.
CC1CCN(S(=O)(=O)c2ccc(NN=C(C#N)C#N)cc2)CC1	15.8µM*	13.9%	?	-22.3%	?	?
Cc1cc(C=C2C(=O)N(C)C(=O)N(C)C2=O)c(C)n1-c1ccccc1	-8.5%	1.5%	1.0%	.	?	.
CCC(=Nc1ccc(OC)cc1OC)c1c(O)n(C2CCCCC2)c(=O)[nH]c1=O	?	-16.0%[0.074 µM]	-22.2%	28.2µM*	?	28.6
CC1(C)C[C@H]2C=C(C=O)[C@]3(C=O)C[C@]3(C)[C@H]2C1	8.91µM*	.	-10.1%	-14.2%	?	?
CNc1ccc2oc(C[C@@H]3OC4(CC[C@@H]3C)O[C@H]([C@@H](C)C(=O)c3ccc[nH]3)[C@H](C)C[C@H]4C)nc2c1C(=O)O (some centres not stated)	.	-208.4%	?	.	?	.
CCOc1cc(/C=C2\C(=O)NC(=O)N(CCc3ccc(F)cc3)C2=O)ccc1O	1.3%[9.22 µM]	22.2%[10 µM]	7.0%	.	.	.
O=C(O)c1ccc(Cl)nc1	-11.1%	10.6%[10 µM]	-9.9%	-12.9%	1.7%	57.0
O=C(O)[C@@H](O)[C@@H](O)C1[O][Sb][O][C@@H]1CO (some centres not stated)	.	.	.	-11.7%	-18.8%[13.5 µM]	.
CCOC(=O)C1=C(N)OC2=C(C(=O)CCC2)C12C(=O)N(CC(N)=O)c1ccccc12 (configuration not stated)	7.0%	16.8%[1.9 µM]	1.2%	-7.0%	4.1%	-14.5
COc1ccc(-c2oc3cc(OC)ccc3c(=O)c2O)cc1	.	24.2%[1.9 µM]	?	?	?	.
CC(=O)OCC(N)C(=O)c1ccccc1 (configuration not stated)	.	4.9%	-0.4%	-0.9%	-17.4%	.
Clc1ccc(C(c2ccc(Cl)cc2)C(Cl)Cl)cc1	.	18.0%	?	-11.1%	0.6%	.
CCOC(=O)/C=C(C)/C=C/CC(C)CCCC(C)C (configuration not stated)	-96.0%	.	.	.	.	.
